High-throughput results deposited in PubChem by The Scripps Research Institute Molecular Screening Center.
Shown are actives, neighbours in structure and some others; about 1.8% of the full set was active somewhere.
GSTO1 inh: blocks human GSTO1 in RBBP9 counter-screen; recombinant GSTO1, activity-based probe fluorescence polarization; actives 1.1% (n = 300,000); inhibition, % at 5.96 µM; P78417;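 active = inhibition above the campaign mean inhibition plus 3 SD, cut at about 35% in these data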;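 also: 0% = GSTO1-1 with DMSO and 100% = wells lacking GSTO1-1 enzyme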
Fam108B inh: Fam108B inhibition, counter-screen for RBBP9 inhibitors. recombinant Fam108B, FP-Rh probe fluorescence polarization. inhibition, % at 9.51 µM. actives 0.33% (n = 300,000). AID 1947;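 active = inhibition above the screen mean inhibition plus 3 SD, computed separately per campaign, cut at about 18% in these data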;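 also: inhibitors lower polarization as less probe binds the enzyme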
LYPLA1 inh: counter-screen for PME1 inhibitors: inhibitors of human LYPLA1 | recombinant LYPLA1, FP-Rh probe fluorescence polarization | actives 0.16% (n = 320,000) | inhibition, % at 5.9 µM | O75608;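 active = inhibition above the mean of all tested compounds plus 3 SD, set per campaign, cut at about 14% in these data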;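 also: inhibitors block serine hydrolase probe labeling of LYPLA1 so polarization falls; 0% = enzyme with DMSO and 100% = wells lacking LYPLA1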
PME-1 inh: PME-1 (human) inhibition; actives 0.53% (n = 320,000); inhibition, % at 5.9 µM; AID 2130; recombinant PME-1, FP-Rh probe fluorescence polarization; Q9Y570;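 active = inhibition above the campaign mean of all compounds plus 3 SD, cut at about 26% in these data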;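 also: competitive labeling of PME-1 active site by serine hydrolase directed probe; 0% = PME-1 with DMSO and 100% = wells lacking PME-1 enzyme; inhibitors block probe labeling so polarization falls and inhibition rises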
PAD4 inh: inhibitors of human PAD4 | Q9UM07 | recombinant PAD4, RCA probe fluorescence polarization | inhibition, % at 6.36 µM | actives 0.41% (n = 330,000) | AID 485272;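 active = percent inhibition above a cutoff equal to the mean of all tested compounds plus 3 SD, cut at about 15% in these data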;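 also: 0% = PAD4 with RCA probe and DMSO and 100% = probe without PAD4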
LYPLA2 inh: LYPLA2 (human) inhibition in PME1 counter-screen | O95372 | recombinant LYPLA2, FP-Rh probe fluorescence polarization | inhibition, % at 5.9 µM | actives 0.38% (n = 320,000) | AID 2177;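 active = inhibition above the screen-wide mean plus 3 SD, limit set per campaign, cut at about 26% in these data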;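 also: 0% = LYPLA2 with DMSO and 100% = wells lacking LYPLA2 enzyme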
LYPLA1 confirm: counter-screen for PME1 inhibitors: confirmation of human LYPLA1 inhibitors; shares compounds with LYPLA1 inh; recombinant LYPLA1, FP-Rh probe fluorescence polarization; inhibition, % at 5.9 µM; actives 69% (n = 480); AID 2233;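 active = mean inhibition across replicates above the hit cutoff set in the primary screen, cut at about 15% in these data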;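 also: loss of FP-Rh probe labeling of LYPLA1 seen as lower polarization; 0% = LYPLA1 with DMSO and 100% = wells lacking LYPLA1 enzyme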
Numbers without * were called inactive; . = no result shown.

SMILES | GSTO1 inh | Fam108B inh | LYPLA1 inh | PME-1 inh | PAD4 inh | LYPLA2 inh | LYPLA1 confirm
Cc1ccc(NC(=O)COc2ccc(/C=C3/SC(=Nc4ccccc4)N(Cc4cccnc4)C3=O)cc2)cc1 | 0 | -11 | 68* | 0 | -3 | 0 | -1
CCc1cc(SC#N)cc(C)c1N | 0 | 1 | 0 | -4 | 3 | -4 | .
O=P1(Nn2cnnc2)C=C(c2ccccc2)OC(c2ccccc2)=C1 | 0 | 4 | 17* | -1 | 1 | 18 | 0
N#Cc1c(-c2ccccc2)nc(SCC(=O)Nc2ccccc2)[nH]c1=O | -8 | 0 | -4 | 0 | 0 | -1 | .
COC(=O)C1(CC2CC(c3cccc(Br)c3)=NO2)CCN(C(=O)OC(C)(C)C)CC1 (centres undefined) | 5 | 1 | 24* | -4 | 5 | 5 | 31*
COc1ccc(NC(=O)C2CCC(CNc3c(N4CCC(C)CC4)c(=O)c3=O)CC2)cc1OC (centres undefined) | -7 | 0 | 24* | 0 | -4 | 6 | 26*
O=C(NCCc1ccccc1F)C1CCC(=O)N(CCCN2CCCC2=O)C1 (centres undefined) | 6 | -3 | -3 | -14 | -3 | 3 | .
CCn1c2ccccc2c2nnc(SCc3ccc(C(=O)OC)o3)nc21 | -1 | 3 | 15* | 4 | 1 | 5 | 22*
COc1cc(OC)c(OC)cc1/C=C1\Oc2cc(OCC(=O)N3Cc4ccccc4C[C@H]3C(=O)O)ccc2C1=O | -74 | 2 | 25* | -12 | 3 | -6 | 22*
COc1ccc(CCN(C)C(=O)c2c(C)noc2C)cc1OC | . | . | -1 | 3 | 2 | 2 | .
O=c1[nH]c(O)c(/C=C2\C=Nc3ccc(Br)cc32)[nH]1 | 2 | 2 | 36* | 17 | -4 | 8 | 40*
C=CCCC(=O)N1CCC(CCC(=O)NC2CC2)CC1 | -4 | -4 | 3 | -10 | 0 | 1 | .
CCCCc1cc(=O)oc2cc(OCc3cc(OC)c(OC)c(OC)c3)c(Cl)cc12 | -2 | -2 | 16* | 2 | 1 | 20 | 27*
O=C(c1ccc(-c2ccccc2)c(F)c1)C1CCCN(C(=O)c2cncs2)C1 (centres undefined) | 3 | 3 | 32* | 7 | -1 | 22 | 52*
CC(=O)N1CCN(C(=O)COc2ccc(N(C)S(=O)(=O)c3cccs3)cc2)CC1 | 0 | -1 | 24* | 6 | 4 | 4 | -2
CCCCCn1c(NC(=O)c2ccco2)c(S(=O)(=O)c2ccc(C)cc2)c2nc3ccccc3nc21 | 12 | -3 | -2 | 2 | -10 | -2 | .
COc1cc(C(=O)N2CCN(C(=O)c3ccccc3)CC2)cc(OC)c1OC | 1 | 0 | 0 | 3 | 5 | -5 | .
Oc1cccc(/C=N/Nc2cc(N3CCOCC3)nc(N3CCOCC3)n2)c1 | 2 | 2 | -3 | 3 | -5 | -1 | .
COc1ccccc1/C=C/C=N/N1CCN(Cc2ccccc2)CC1 | 3 | 4 | 19* | 0 | 0 | 16 | 12
COc1ccccc1C(=O)COC(=O)c1cccc(-n2cnnn2)c1 | . | . | 3 | 1 | -5 | 7 | .
C=CCOc1cccc(C(=O)N2CCC(CCC(=O)NC3CC3)CC2)c1 | 2 | -2 | 23* | -6 | 5 | 6 | 4
Cc1cc(C(=O)CSc2nnnn2C)c(C)n1Cc1ccco1 | 3 | -3 | 3 | 0 | -3 | 8 | .
Cc1ccc(C2(COC(=O)C(C)C)CO2)c(OC(=O)C(C)C)c1 (centres undefined) | -1 | 1 | 29* | 0 | -2 | 4 | 1
Cc1ccc(NC(=O)COC(=O)C2CC3C=CC2C3)cc1S(=O)(=O)N1CCCCC1 (centres undefined) | 0 | -2 | 20* | 5 | 1 | 6 | 33*
NC(=O)C1CCN(C(=O)c2cc(-c3ccc(Cl)s3)nc3ccccc23)CC1 | . | . | . | . | -1 | . | .
CCOC(=O)c1ccc(Oc2c(C)oc3c(CN4CCN(C)CC4)c(O)ccc3c2=O)cc1 | -5 | 0 | 17* | -10 | 3 | 13 | 17*
CCOC(=O)c1c(C)[nH]c(C(=O)OCC(=O)Nc2sc(C(=O)N(C)C)c(C)c2C(=O)OCC)c1C | 8 | -1 | 47* | 5 | -3 | 6 | 74*
